104 compounds from PubChem BioAssay AID431 (Sanford-Burnham Center for Chemical Genomics, 2006) can be followed below.

Structures are written as SMILES. In all, about 63,000 compounds went through this assay and about 1,100 (1.7%) were called active. The sample holds actives, similar compounds and a random draw of the others, so the mix is not that of the screen. Measured potencies and affinities stand elsewhere. Unmarked numbers belong to inactive results.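 The calls were made as follows: active = compounds whose percent cytotoxicity in the single-dose primary screen, scaled between solvent and toxic-drug controls, exceeds 50; inactive = the rest.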

This assay in a line: viability loss of HPDE-C7K cells – cell-based, fluorescence, HTS, primary screen (AID 431).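 Also: 0% = DMSO solvent wells and 100% = doxorubicin-treated wells.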 The note with it: HPDE-C7K KRASV12 cells, Alamar Blue viability, 48 h; at 10 µM; hits give high values.
On to `O=C(NC1CCCCC1)c1ccc(Cn2cc(Br)cn2)o1`, for which the cytotoxicity was -12.9%.
Under `CCOC(=O)c1cccc(NC(=O)CSc2nc3ccccc3c(=O)n2CC)c1` stands -11.5%.
Under `O=C(COc1ccc2ccccc2c1Br)N1CCOCC1` stands -30.2%; under `CCOC(=O)C1=C(C)NC2=C(C(=O)c3ccccc32)C1c1cccnc1` (centres undefined), 12.3%.
On to `Cc1sc(NC(=O)CSc2nnc(COc3ccccc3)n2C)c(C#N)c1C`, for which the cytotoxicity was 4.2%.
Under `Cc1ccc(-n2nnc3c(SCC(=O)NCc4ccco4)ncnc32)cc1` stands 8.5%; under `COc1ccc(-n2nnnc2SCC(=O)Nc2cccc(NC(C)=O)c2)cc1OC`, 11.1%.
The figure for `Nc1nc(Cl)nc2c1ncn2[C@@H]1O[C@H](CO)[C@@H](O)[C@H]1O` is 2.5%; for `Cn1nccc1C(=O)OCC(=O)Nc1nc(-c2ccccc2)cs1` it is -24.7%.
Under `Cc1cc(C2=CC(C)(c3cc(C)oc3C)Nc3nc(C(F)(F)F)nn32)c(C)o1` (centres undefined) stands 56.2% (active); under `COc1cc(-c2nnc3sc(-c4ccncc4)nn23)cc(OC)c1OC`, -1.5%.
`CCN(CC)CCNc1nc2c(c(=O)[nH]c(=O)n2C)n1CC(O)COc1ccc(Cl)cc1Cl` (centres undefined): the cytotoxicity was 10.6%.
The figure for `CCOC(=O)Cn1c(=O)oc2cc(S(=O)(=O)Nc3cc(Cl)ccc3OC)ccc21` is 0.7%.
The figure for `Cc1onc(-c2ccccc2Cl)c1C(N)=O` is 8%; for `CCSc1nc2sc3c(c2c2nnc(SCC(=O)NCc4ccco4)n12)CCCC3` it is 8.1%; for `CCn1c2ccccc2c2cc(NC(=O)c3ccco3)ccc21` it is 66.2% (active).
Consider `Cc1cc(CN2C(=O)c3ccccc3C2=O)no1`, for which the cytotoxicity is -13.3%.
Under `N[C@@H](Cc1ccc(O)c(I)c1)C(=O)O` stands -4.9%; under `CCc1ccccc1S(=O)(=O)Cc1ccc(C(=O)NCC2CCCO2)o1` (centres undefined), -0.8%.
Under `Clc1ccc(C2=Nn3c(nnc3-c3n[nH]c4c3CCC4)SC2)cc1Cl` stands 71.9% (active).
Turning to `C=CCn1c(O)c(C2=c3ccccc3=NC2=O)sc1=Nc1ccc(O)cc1`, the cytotoxicity was 117% (active).
The figure for `N=c1c(S(=O)(=O)c2ccccc2)cc2c(=O)n3ccccc3nc2n1Cc1ccco1` is 4.6%; for `O=S(=O)(Nc1ccc2oc(-c3ccccc3)nc2c1)c1ccccc1` it is 15.5%.
As to `COc1cccc(Oc2cncnc2-c2ccc(OC)cc2O)c1`, the cytotoxicity was 21.1%.
The figure for `Cn1c(SCc2cc(=O)n3cc(Br)ccc3n2)nnc1C1COc2ccccc2O1` (centres undefined) is -2.9%; for `COc1cc2c(=O)n(Cc3ccccc3)c(=O)n(CC(=O)NCc3ccco3)c2cc1OC` it is 5.4%.
The figure for `N#Cc1nc(-c2ccc(OCc3ccc(Cl)cc3)cc2)oc1N1CCOCC1` is -19.7%; for `CCCC(=O)Nc1nnc(-c2ccc(Cl)s2)o1` it is -1.5%.
The figure for `O=C(CN1C(=O)CCSc2ccccc21)Nc1ccccc1` is -22.3%; for `CC(C)OCCCNC(=O)CN1CCN(Cc2ccccc2Cl)C1=O` it is -6.4%; for `COc1ccc(-c2noc(COc3ccccc3OC)n2)cc1OC` it is -10.5%.
In the case of `CN1CCN(C(=O)CSc2nc(-c3cccs3)ccc2C#N)CC1`, the cytotoxicity is 15.2%.
The figure for `Cc1cccc(N2CCN(C(=O)Cc3c(C(=O)O)[nH]c4ccc(Cl)cc34)CC2)c1C` is 57.9% (active).
Turning to `CCOc1cc(C2c3c(n[nH]c3C)C(=O)N2c2ccc(Br)cc2)ccc1O` (centres undefined), the cytotoxicity was 21.7%.
The figure for `COc1cc(NC(=O)C2C3C=CC(C3)C2C(=O)O)c(OC)cc1Cl` (centres undefined) is 2.1%; for `COc1ccc(C2C(C(C)=O)=C(O)C(=O)N2C)c(OC)c1` (centres undefined) it is 18.5%; for `O=C(Cc1coc2ccc3ccccc3c12)N1CCN(c2ncccn2)CC1` it is 0.6%.
The figure for `COc1ccc(CCNC(=O)CCS(=O)(=O)c2cccc3nsnc23)cc1OC` is -2.7%.
Under `COc1ccccc1-c1nnn(CC#N)n1` stands 6.1%; under `CCOC(=O)Cc1nnc2c(Nc3ccc(C)cc3)nc3nonc3n12`, -14%.
Take `COc1cccc(C2=CC(c3cc(OC)ccc3OC)n3nnnc3N2)c1` (centres undefined): the cytotoxicity was 65.1% (active).
The figure for `Cc1ccc(S(=O)(=O)N2CCN(S(=O)(=O)N3CCCCC3)CC2)c(C)c1` is 6.6%; for `O=C(CCN1C(=O)COc2ccccc21)NCCN1CCN(c2ccccc2F)CC1` it is 2%; for `O=C(CSc1nnc(-c2cc3ccccc3cc2O)n1Cc1ccco1)c1ccc(F)cc1` it is 13.1%.
For the compound `Cc1ccnc(NC(=O)CCC(=O)N(CC(=O)NC2CCCCC2)c2ccc3c(c2)OCO3)c1`, the cytotoxicity was -7.7%.
Under `CCOC(=O)c1[nH]nc(C(=O)c2ccc(Br)cc2)c1O` stands 5.4%.
Under `Fc1ccc(Br)cc1C1C=C(c2ccc(Br)s2)Nc2ncnn21` (centres undefined) stands 56.5% (active); under `O=S(=O)(c1ccc(F)cc1)N1CCN(c2ncnc3c2cnn3-c2ccccc2)CC1`, -6.5%.
The figure for `CCOc1ccccc1N1CCN(c2nc(N)c(C#N)c(CC#N)c2C#N)CC1` is -11.4%.
As for `O=C(Nc1ncc(Cc2ccccc2)s1)c1cccs1`, the cytotoxicity is 4.6%.
In the case of `CCS(=O)(=O)CCSc1nc2ccccc2o1`, the cytotoxicity is -13.9%.
Under `C=CCn1cnc2c(c1=O)c1nc3ccccc3nc1n2/N=C/c1cccc(OC)c1` stands 55.1% (active); under `COc1ccc(S(=O)(=O)N2CCN(c3ncnc4c(-c5ccccc5)nsc34)CC2)cc1`, -20.8%; under `CSCC[C@@H](Nc1nc(-c2ccccc2)nc2c1oc1ccccc12)C(=O)O`, 20%.
The figure for `N#CC1=C(N)NC(SCc2ccccc2)=C(C#N)C12CCCCC2` is 78.5% (active); for `CCOc1ccc(NC(=O)CN2CCN(CC(=O)Nc3ccc4c(c3)OCCO4)CC2)cc1` it is -5.7%; for `Cc1cc(C)c(C#N)c(N2CCCC(C(N)=O)C2)n1` (centres undefined) it is -4.9%.
Under `CC(C)c1nnc(NC(=O)c2c(O)c3cccc4c3n(c2=O)CCC4)s1` stands 49.4%; under `CC(C)C[C@H](N)c1nnc(S(=O)(=O)Cc2cccc(F)c2)o1`, -7.4%; under `Cc1ccc(Nc2nc(N3CCOCC3)nc(N3CCOCC3)n2)cc1`, 10.2%.
With `CCc1[nH]nc2c1C(c1ccc(Br)s1)C(C#N)=C(N)O2` (centres undefined), the cytotoxicity is 5%.
Under `O=C(Nc1cccc(Cl)c1)c1ccc2c(=O)n3c(nc2c1)CCCCC3` stands 53.7% (active); under `CCOc1cccc(C(=O)Nc2ccc(N3CCN(S(C)(=O)=O)CC3)cc2)c1`, -10%; under `c1ccc2nc(N3CCOCC3)c(N3CCOCC3)nc2c1`, -2.3%.
The figure for `c1ccc(-c2ccc(-c3nc(-c4ccccn4)no3)cc2)cc1` is -2.8%; for `COc1cccc(-c2cc(C(=O)N3CCN(C(c4ccccc4)c4ccccc4)CC3)no2)c1` it is -8.3%; for `O=C(c1ccccc1C(=O)N1CCN(c2ccccc2F)CC1)N1CCN(c2ccccc2F)CC1` it is 4%.
Under `CC(C)Sc1nc(SCC(=O)NCc2ccco2)c2c3c(sc2n1)COC(C)(C)C3` stands 0.4%; under `O=C(CSC1=NCCS1)Nc1ccnc2ccccc12`, -15.4%.
Take `Cc1cccc(C)c1NC(=O)CSc1nnc(Cn2nnc(-c3ccccc3)n2)n1-c1ccccc1`: the cytotoxicity was -8.4%.
Under `CCOC(=O)C1=C(SCC(=O)Nc2ccccc2)NC(=O)C(C#N)C12CCCCC2` (centres undefined) stands 5.3%; under `CCOC(=O)CN(Cc1ccccc1)S(=O)(=O)c1ccc(NC(C)=O)cc1`, 8.6%.
For the compound `CCn1cc(C(=O)NCc2ccccc2OC)c(=O)c2ccc(C)nc21`, the cytotoxicity was -1.4%.
The figure for `CCS(=O)(=O)N1CCCC(C(=O)NCc2ccccc2Cl)C1` (centres undefined) is 14.1%; for `Cc1cccc(-n2c(C)nc3c(cnn3-c3ccc(F)cc3)c2=O)c1` it is -11.2%.
Regarding `Cc1cccc(OCCCc2c(C)n[nH]c2C)c1`, the cytotoxicity was 12.8%.
Under `O=C(NCc1ccncc1)c1ccc(Br)o1` stands -21.6%; under `Nc1nnc(SCc2cccnc2)s1`, -0.3%.
Take `COc1ccc(CCNc2nc(-c3sc(N)nc3C)cs2)cc1OC`: the cytotoxicity was 16.4%.
Under `COc1cc(C(=O)O)ccc1OC(C)=O` stands -2.6%; under `CNC(=O)C1CC(=O)N(Cc2ccc3c(c2)OCO3)C(=Nc2ccc(F)cc2)S1` (centres undefined), -2.3%; under `Cn1nnnc1SCc1nc2ccccc2[nH]1`, 3.7%.
The figure for `Cc1nnc(SCC(=O)Nc2ncc(Cc3ccc(F)cc3)s2)n1N` is -4.8%.
On to `CCOC(=O)Cc1nnc2c(Nc3ccccc3F)nc3nonc3n12`, for which the cytotoxicity was 53.8% (active).
Under `Cn1c(Sc2nc3ccccc3n2C)nc2ccccc21` stands 21.7%.
Under `Cc1ccccc1Nc1cc2ccccc2c(=O)[nH]1` stands 73.3% (active); under `COC(=O)COc1cccc(NC(=O)c2ccccc2)c1`, -1.5%.
The figure for `COc1cc(C(=O)Nc2ccccn2)cc(OC)c1OC` is 21.5%.
Take `Cc1ccc2c(c1)NC(=O)C(CC(=O)NCCN(C)C)O2` (centres undefined): the cytotoxicity is -2.3%.
Under `COc1cc(NC(=O)c2ccc(COc3ccccc3Br)o2)cc(OC)c1OC` stands 68.9% (active); under `COc1ccccc1CC(=O)N1CCN(c2cccc(C(F)(F)F)c2)CC1`, -1.7%; under `COc1ccc(Cc2nc(-c3ccc(NC(=O)c4cccnc4)cc3)no2)cc1`, 33.9%.
Under `Cc1ccc2c(c1)NC(=O)C(CC(=O)NCCN(CC(C)C)CC(C)C)O2` (centres undefined) stands 15.6%.
Under `COC(=O)c1ccc(OC(=O)c2ccco2)cc1` stands -32.6%; under `CCOc1ccc(N(CC(=O)NCc2cccs2)S(=O)(=O)c2c(C)noc2C)cc1`, -1.7%.
In the case of `COc1ccc(OC)c(S(=O)(=O)NCc2cn3c(C)csc3n2)c1`, the cytotoxicity is -5.8%.
On to `COc1ccccc1-c1cc(C(=O)Nc2cccnc2)no1`, for which the cytotoxicity is 71.3% (active).
For `CCCc1ccc(Oc2cn[nH]c2-c2ccc(O)c(C)c2O)cc1`, the cytotoxicity was 119% (active).
Under `COc1ccc2c(c1)c(=O)cc(C)n2CC(=O)NCc1ccco1` stands 6.1%; under `O=C(Nc1ccc2nn(-c3ccccc3)nc2c1)c1ccc(Br)o1`, 13.2%; under `COc1ccccc1-c1cc(C(F)(F)F)nc(S(=O)(=O)CCCC(=O)NC(C)C)n1`, -3.9%.
The figure for `CC1=C(C(=O)Nc2ccccc2)C(c2ccco2)C(C#N)=C(SCC(=O)OC(C)C)N1` (centres undefined) is 49.2%; for `Cc1cc2c(cc(C(=O)OCC(=O)NCc3cccs3)n2C(C)C)o1` it is 59.5% (active).
Under `O=C(c1cccc(-c2nnc(-c3ccccc3)o2)c1)N1CCCCC1` stands 14%.
